Assay outcomes: PubChem BioAssay, National Center for Advancing Translational Sciences (NCATS)
The entries come from a sample that favours hits as a whole.
Pf Dd2 inh: blocks in vitro growth of P. falciparum Dd2; P. falciparum Dd2 growth, SYBR Green, 72 h; Potency, µM (top dose mostly 28.9 µM), inactives show at the top dose activity, negative = inhibition, most hits filed as inhibitors; actives 4.3% (n = 120,000); active = well fitted inhibition curve with a large enough effect;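 also: plate controls were DMSO vehicle for no effect and reference drug for full effect; nearly all actives have a fitted effect of over 65% in size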
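Infected erythrocytes (Dd2, 0.3% parasitemia, 2.5% hematocrit final) are added to compound in RPMI-1640/Albumax II medium, grown 72 h at 37C in low oxygen, then lysed with saponin/Triton-X containing SYBR Green and read by fluorescence.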
The depositor's hits bear a star; i = inactive; [ ] = dose if it differs, or a comment. Potency is read from the fitted curve at half-maximal effect.

SMILES | Pf Dd2 inh
CNC(=O)C(C)(C)N1CCC[C@H]1C(=O)NCc1ccccc1 | 62%[44.1 µM]
Cc1ccc(C(=O)N2CCN(C(=O)c3nnn4c3COC(c3ccc(F)cc3)C4)CC2)cc1C (configuration not stated) | 7.1µM*
O=C(Nc1cccc(C2OC(=O)N(Cc3ccccc3)C2C(=O)Nc2ccccc2)c1)c1ccco1 (configuration not stated) | -5%
CCNC(=O)CCc1c(CC)nn(-c2ccc(OC)cc2)c1Oc1cccc(F)c1 | i
COc1cccc(N2C(=O)NC(=NC3CCCCC3)C23CCN(C(=O)c2ccccc2F)C3)c1 (configuration not stated) | -15%
O=C(C[C@@H]1C[C@H]2O[C@H](CNC3CCCC3)[C@@H](O)[C@H]2O1)N1CCC(F)(F)C1 | 13%[44.1 µM]
CN1C(=O)C(CC(=O)NC2CCCCC2)Sc2ncccc21 (configuration not stated) | -1%
O=C(O)Cn1nc(C2CCOC2)nc1C1(c2ccccc2)CC1 (configuration not stated) | -5%
CCNC(=O)Cc1ccc(N(Cc2ccc(C)cc2)C(=O)c2ccco2)cc1 | i
CCNC(=O)N1C[C@@H]2OCC(=O)N(C(C)C)[C@@H]2C1 | 6%[44.1 µM]
C[C@@H](NC(=O)c1cccnc1)c1onc(-c2ccc(Cl)cc2)c1C(=O)O | 16%[44.1 µM]
COc1ccc(C(=O)NC2CCN(c3cc(-c4ccc(Cl)cc4)[nH]n3)C2)cc1 (configuration not stated) | 8.9µM*
Cc1ccccc1Nc1nnc(-c2ccc(C)c(S(=O)(=O)N3CCN(C)CC3)c2)c2ccccc12 | 40%
O=C(c1ccc(F)cc1F)N1CCC2(CC1)OCC(C(=O)N1CCOCC1)N2C(=O)c1ccccc1 (configuration not stated) | -5%
Cn1nccc1C(=O)N1CCC2(CC1)OC(=O)N(Cc1ccccc1C#N)C2(C)c1ccccc1 (configuration not stated) | 10µM*
O=C1Nc2ccccc2C12CN([S+](=O)([O-])c1ccccc1)C2 | -9%
O=C(c1ccc(-c2cccnc2)nc1)N1CCCC(c2ccccc2)CC1 (configuration not stated) | -16%
CCn1c(CN2CCCCC2)nc2cc(NC(=O)c3cccc([N+](=O)[O-])c3)ccc21 | 3.5µM*
Cc1noc(/C=C/c2cccs2)c1S(=O)(=O)N1CCC(C(=O)NCc2ccc(Cl)cc2)CC1 | i
Cc1ccc2c(CNCC(C)c3ccccc3)c(C(=O)O)n(Cc3ccccc3C)c2c1 (configuration not stated) | i
COc1ccc(-c2c(C)c3ccc(O)c(CN4CCC(C)CC4)c3oc2=O)cc1OC | 10µM*
O=C(Nc1cccc(-c2nnc3n2CCCC3)c1)c1cc(C2CC2)[nH]n1 | 4µM*
CCc1ccccc1NC(=O)C1CCC(CNS(=O)(=O)c2ccc3c(c2)CC(C)N3C(C)=O)CC1 (configuration not stated) | -27%
Clc1ccc2nc(-c3ccc(Br)o3)c(Nc3ccc4c(c3)OCCO4)n2c1 | i
NC(=O)c1csc(S(=O)(=O)N2CCC(CO)(CN3CCCC3)CC2)c1 | -28%
SMILES | Pf Dd2 inh
Cc1ccc(-c2cc(-c3ccncc3)c3cncn3c2)cn1 | -7%[44.1 µM]
O=S(=O)(c1cccs1)N1CCc2nc(C3CC3)nc(-c3ccc(Cl)cc3)c2C1 | -11%
CCN(CC)Cc1cnc2c(C(=O)NCCc3cccs3)cnn2c1 | -21%
COc1ccc(OC)c2nc(-c3cccc(Cl)c3)c(CN3CCC(O)CC3)cc12 | i
CCCC1(CO)CCCN(Cc2nnc(-c3cccnc3)o2)C1 (configuration not stated) | -4%
CN(Cc1cccc(C(F)(F)F)c1)C(=O)Cc1ccc(F)cc1 | i
COc1cccc(-c2ncc3c(n2)OCCN(Cc2ccc(F)cc2F)C3=O)c1 | -21%[44.1 µM]
Cc1ccc(CN(Cc2cccn2-c2nnc(N3CCCC3=O)s2)C(=O)Nc2cc(C)cc(C)c2)cc1 | 3.2µM*
CNC(=O)c1c(NC(=O)c2ccc(S(=O)(=O)N3CCCCC3C)cc2)sc2c1CCC2 (configuration not stated) | i
CC(C)NC(=O)N1CCC(O)(c2csc(CN3CCN(C)CC3)n2)CC1 | 11%[44.1 µM]
CC(C)c1ccc(CN(Cc2ccco2)c2cnc(S(C)(=O)=O)nc2C(=O)Nc2ccc(F)cc2)cc1 | 11µM*
COCCC1(CO)CCCN(C(=O)c2ccc3c(c2)OCC(=O)N3)C1 (configuration not stated) | -2%
CN(Cc1cc(-c2cccs2)n[nH]1)C[C@@H]1CCCN2CCCC[C@H]12 | 7.1µM*
CCN(Cc1ccc(C)o1)C(=O)c1ccc2nc(-c3ccc(F)cc3)cn2c1 | 4%
COc1ccc(CNC(=O)[C@@]23CCCC[C@H]2N(C)C(=O)CC3)cc1 | -17%
COc1ccc2c(CNCc3ccc(C)o3)c(C(=O)O)n(Cc3ccccc3C)c2c1 | -22%
Cc1ccc(-c2nnc(C3CN(C(=O)c4ccnn4C)CC34CCOCC4)o2)cc1 (configuration not stated) | i
Cc1ccccc1-c1nccc2c(=O)cc(C3=CCOCC3)oc12 | 10µM*
